# Bioassay records from PubChem BioAssay.
# Rows were chosen to be rich in hits. Some 3% of all compounds tested hit in one or more screens of this group.
# MITF TRPM1 inh: inhibitors of MITF-dependent TRPM1 promoter reporter, primary screen, cell-based, SK-MEL-5, single point, luciferase. SK-MEL-5 TRPM1 promoter luciferase, 24 h. inhibition, % at 12.5 µM. 0.83% of 330,000 active. AID 488899, 2010;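 active = mean inhibition across replicates of 60% or more, whatever share of single replicates reaches that level; inconclusive = some that reach 60%, reason not given; inactive = mean inhibition across replicates below 60%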
# ABHD5 PLIN5 PPI: ABHD5-PLIN5 interaction inhibitors, primary screen, cell lysate, split luciferase complementation, luminescence | inhibition, % at 4 µM | AID 602281, 2012 | Perilipin-5 (Homo sapiens) + 1-acylglycerol-3-phosphate O-acyltransferase ABHD5 (Homo … | 0.78% of 360,000 active | Split G. princeps luciferase complementation, 4 h;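 active = inhibition above the mean inhibition across every tested compound plus 3 SD, cut at about 22% in these data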;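 note: 0% = DMSO only wells and the 100% control is not disclosed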
# Target sequence (Q00G26 whole entry, looked up): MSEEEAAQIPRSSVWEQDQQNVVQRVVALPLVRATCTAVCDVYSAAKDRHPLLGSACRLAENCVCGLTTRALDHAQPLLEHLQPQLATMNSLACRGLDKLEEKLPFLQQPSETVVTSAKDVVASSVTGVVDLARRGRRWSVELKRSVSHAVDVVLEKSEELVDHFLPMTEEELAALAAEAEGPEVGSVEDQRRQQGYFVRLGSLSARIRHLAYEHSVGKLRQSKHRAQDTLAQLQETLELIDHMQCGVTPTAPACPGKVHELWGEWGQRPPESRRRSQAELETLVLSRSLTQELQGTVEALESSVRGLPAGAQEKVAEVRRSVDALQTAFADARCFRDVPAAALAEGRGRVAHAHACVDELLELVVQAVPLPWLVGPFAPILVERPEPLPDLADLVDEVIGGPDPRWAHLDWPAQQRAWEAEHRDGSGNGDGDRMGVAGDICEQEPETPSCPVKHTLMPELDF
# Target sequence (Q8WTS1 whole entry, looked up): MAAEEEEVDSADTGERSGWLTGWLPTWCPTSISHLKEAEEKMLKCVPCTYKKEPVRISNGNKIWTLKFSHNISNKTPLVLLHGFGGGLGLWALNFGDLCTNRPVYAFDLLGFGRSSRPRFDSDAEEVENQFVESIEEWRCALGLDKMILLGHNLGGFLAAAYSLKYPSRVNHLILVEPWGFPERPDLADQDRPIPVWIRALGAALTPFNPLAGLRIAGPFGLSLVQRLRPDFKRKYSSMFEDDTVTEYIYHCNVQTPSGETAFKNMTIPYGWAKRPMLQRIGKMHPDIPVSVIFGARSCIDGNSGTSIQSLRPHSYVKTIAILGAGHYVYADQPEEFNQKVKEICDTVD
# Shn3 inh set2: reduction of Shn3 3'UTR firefly luciferase signal, primary screen, Schnurri-3 inhibitor project, cell-based, Clone20 osteoblasts, set 2. AID 588674, 2011. inhibition, % at 12.5 µM. Clone20 osteoblast Shn3 3'UTR firefly luciferase, 24 h. 0.52% of 360,000 active;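 active = mean inhibition of at least 75% with every replicate also reaching 75%; inconclusive = mean inhibition at least 75% but some replicate below; inactive = mean inhibition below 75%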;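 note: 0% = median of neutral control wells and 100% = pilot-screen positive control compound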
# PAX8 inh HTS: inhibitors of PAX8-driven TPO luciferase reporter, primary screen, RMG-I cells, single concentration; AID 652154, 2013; SteadyGlo, 24 h; inhibition, % at 12.6 µM; 1.2% of 360,000 active;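 active = mean replicate inhibition at least 60% with every replicate also reaching 60%; inconclusive = only one of the two criteria is met; inactive = mean below 60% and not all replicates reaching 60%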;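 note: luciferase light reporting Pax8 driven TPO promoter activity; plate controls were median of neutral control wells for no effect and mitoxantrone controls for full effect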
# Peg3 promoter: Peg3 promoter-driven luciferase inhibitors, primary screen, cell-based, HeLa, luciferase luminescence. 1.7% of 360,000 active. inhibition, % at 20 µM. HeLa PEG-Prom luciferase reporter, overnight;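 active = inhibition of at least 50% at 20 µM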
# EWS-Fli inh: EWS/Fli-driven NR0B1 reporter inhibitors, primary screen, A673 cells, NR0B1 luciferase, luminescence, MLPCN library. inhibition, % at 12.6 µM. viability-normalised. 0.67% of 350,000 active;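 active = mean inhibition of at least 50% after viability correction, with every replicate also passing that limit; inconclusive = mean reaches 50% but only one of two replicates passes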;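 note: firefly luciferase signal divided by Alamar Blue viability fluorescence both relative to DMSO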
# DNA binder FP: DNA binders by acridine orange displacement, dose response, counter-screen for EWS/Fli inhibitor project, biochemical, fluorescence polarization, cherry-pick | AC35, µM (doses to about 68 µM), for the others: top-dose activity change, negative = DNA binding | 2% of 640 active | shares compounds with EWS-Fli inh | AID 720586, 2013 | salmon sperm DNA acridine orange fluorescence polarization;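 active = fitted curve reaches a 35% signal fall AC35 below twice the sample's top valid tested dose, actives reach about 48 µM in these data; inactive = the rest, including activity in the rising direction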;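 note: lower polarization ratio signals compound binding to DNA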
# * = called active by the depositor; ? = inconclusive; . = not tested or not shown.
SMILES,MITF TRPM1 inh,ABHD5 PLIN5 PPI,Shn3 inh set2,PAX8 inh HTS,Peg3 promoter,EWS-Fli inh,DNA binder FP
Cc1cccn2c(=O)c(/C=C(\C#N)S(=O)(=O)c3ccccc3)c(Oc3ccc(Cl)cc3)nc12,36,2,8,8,29,.,.
O=C(C[C@@H]1C[C@H]2c3cc(NC(=O)CC4CC4)ccc3O[C@H]2[C@H](CO)O1)NCc1ccccc1F,.,.,.,.,.,56*,-4%
Cc1ccccc1-c1cnc2c(c1)C(=O)N([C@H](C)CO)C[C@H](C)[C@H](CN(C)Cc1cccnc1)O2,.,.,.,.,.,0,.
C=C1C(=O)OC2C1CCC(C)C1C=CC(=O)C12C (stereo not given),69*,12,58,75*,48,56*,7%
Nc1ccn([C@@H]2O[C@H](CO)[C@@H](O)[C@H]2O)c(=O)n1,-10,-8,-6,-14,8,5,.
COc1ccc(/C=N/Nc2ccc(C(=O)O)cc2)cc1Br,42,-2,31,44,36,69*,-7%
Cc1[nH]c(=S)sc1Cc1ccc(Cl)c(Cl)c1,.,.,.,1,.,79*,-4%
CCC(=O)Nc1cccc(C(=O)c2ccccc2)c1,-17,3,0,.,-9,.,.
COc1ccc(C=NNc2nc3ccccc3s2)cc1,11,-3,33,18,-66,66*,-7%
COc1ccc(Br)cc1CSC(=N)N,4,7,12,20,-2,12,.
Cc1ccc(S(=O)(=O)Nc2ccc3c(c2)C(=O)N([C@@H](C)CO)C[C@H](C)[C@@H](CN(C)S(=O)(=O)c2ccccc2)OCCCC[C@H](C)O3)cc1,.,.,.,57,.,5,.
Cc1ccc(/C=C/C(=O)N2CCN(S(=O)(=O)c3c(C)c(C)cc(C)c3C)CC2)o1,12,16,4,15,17,85*,0%
COc1ccccc1NS(=O)(=O)c1cc(NC(=O)c2cc3ccccc3oc2=O)ccc1C,-21,1,-3,-5,-9,82*,17%
O=c1cc(CN2CCN(Cc3ccccc3)CC2)c2ccc(O)c(O)c2o1,8,2,21,29,15,52*,-5%
Cc1ccc(S(=O)(=O)Nc2ccc3c(c2)CC(=O)N([C@@H](C)CO)C[C@H](C)[C@H](CN(C)S(=O)(=O)c2ccc(F)cc2)O3)cc1,.,.,.,-4,.,15,.
COc1ccc(CN(C)C[C@@H]2Oc3ccc(NC(=O)C4CC4)cc3CC(=O)N([C@H](C)CO)C[C@H]2C)cc1,.,.,.,-2,.,-3,.
Cc1[nH][nH]c(=O)c1C(c1c(C)[nH][nH]c1=O)c1cn(Cc2ccc(Cl)c(Cl)c2)c2ccccc12,40,-7,12,28,45,53*,2%
CN(C)[C@@H]1CCC[C@@H]1OC(=O)C(c1ccccc1)c1ccccc1,-7,12,0,-23,12,87*,-1%
CN(C)c1ncnc2c1ccn2C1OC(CO)C(O)C1O (stereo not given),4,1,88*,?,8,63*,14%
COc1cc2c[n+](C)c3c4ccccc4ccc3c2cc1OC,-1,7,-9,41,0,1,.
O=C(C[C@H]1C[C@H]2c3cc(NC(=O)Nc4ccc(C(F)(F)F)cc4)ccc3O[C@H]2[C@@H](CO)O1)NCc1ccc(Cl)cc1,.,.,.,5,.,1,.
Cc1nc2cc(-c3ccc(Cl)cc3)nn2c(C)c1CCC(=O)NC(C)c1ccc2c(c1)OCCO2 (stereo not given),53,-3,68,29,9,57*,1%
C[C@H](CO)N1C[C@H](C)[C@H](CN(C)C(=O)Nc2cccc3ccccc23)Oc2ccc(NC(=O)Nc3ccc(F)cc3)cc2C1=O,.,.,.,6,.,0,.
O=C(Nc1ccc(S(=O)(=O)N2CCCC2)cc1)c1cnccn1,6,-3,-7,-24,6,-4,.
CO[C@@H]1CN(C)C(=O)c2cc(NC(=O)c3ccccc3F)ccc2OC[C@H](C)N(CC2CC2)C[C@H]1C,.,.,.,-19,.,-3,.
